Source: PubChem BioAssay
Hits are enriched below; roughly 2.1% of the tested compounds scored in any of these assays.
Abeta yeast res – qHTS for compounds that reverse cellular toxicity of Amyloid beta (A-beta) peptide in yeast: Primary Screen; yeast expressing A-beta42, growth rescue, OD600, 48 h; response scale: 0% DMSO, 100% iron-clioquinol control; Potency, µM (doses to about 46.1 µM), actives largely listed as activators; 0.063% of 410,000 active; AID 1347071, 2019; note: nearly all actives have a fitted effect of over 55% in size
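Growth rescue measured by 600 nm absorbance after 48 h yeast culture at 30 C with compound. Values normalized between DMSO and an equimolar ferric chloride plus clioquinol control.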
TDP43 rescue – qHTS of TDP-43 Inhibitors | 1.8% of 410,000 active | TDP-43 expressing yeast growth rescue, BacTiter-Glo, 24 h | AID 652104, 2013 | Potency, µM (top dose mostly 46.1 µM), usual class: activators; note: nearly all actives have a fitted effect of over 50% in size
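Readout is BacTiter-Glo luminescence of cell growth, so inhibitors register as activators. TDP-43-expressing yeast at OD600=0.02 in galactose medium, after raffinose pregrowth to mid-log, were incubated with compound for 24 hr at 30 deg C.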
FUS yeast rescue – qHTS for Suppressors of FUS Proteinopathy: Primary screen using FUS-linked yeast assay; Potency, µM (doses to about 76.6 µM), actives largely listed as activators; 0.24% of 390,000 active; S. cerevisiae FUS-expressing, growth rescue, OD600, 24 h; note: nearly all actives have a fitted effect of over 55% in size
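Read-out: OD at 600 nm after 24hr at 30C, reporting rescue of FUS-induced yeast toxicity. Cells at OD 0.005 in galactose (2%) minimal medium; compounds tested in a dilution series; CP55940 titration from 92uM final as control.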
aSyn rescue – qHTS of alpha-syn Inhibitors; Yeast expressing alpha-synuclein, growth rescue, BacTiter-Glo, 24 h; Potency, µM (top dose mostly 46.1 µM), usual class: activators; 0.14% of 370,000 active; note: nearly all actives have a fitted effect of over 65% in size
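Readout is rescue of growth in alpha-synuclein-expressing yeast, so inhibitors of toxicity appear as activators. Growth after 24 hr at 30 deg C in galactose medium is quantified by luminescence.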
Large screens that a line does not name were inactive. Calls come from the whole dose curve; as a rule, active = well fitted curve in the direction sought with a large enough effect; inconclusive = small, poorly fitted or top-dose-only effect, or another doubt; inactive = no such curve, though single readings can be large; an effect the other way counts as inactive or inconclusive.

CC(C)c1ccc(Nc2n[nH]c(=S)s2)cc1	TDP43 rescue 14µM
O=C1CCC[C@@H]2Cc3[nH]c4c(Cl)ccc(Cl)c4c3[C@@H]3CCN1[C@H]23	TDP43 rescue 28µM
COc1ccc(C2Nc3ccccc3C(=O)N2Cc2ccco2)cc1COc1c(C)cc(NC(C)=O)cc1C (stereo not drawn)	FUS yeast rescue 10µM (no result: Abeta yeast res, TDP43 rescue, aSyn rescue)
COc1ccc(Cc2c(-c3ccco3)nc3ccc(Br)cn23)c(C)c1	TDP43 rescue 4.47µM, aSyn rescue inconclusive
Brc1c(CSc2nc3ccccc3o2)nc2ncccn12	TDP43 rescue 12.6µM
CC(OC(=O)c1ccccc1OCCOc1ccccc1)C(=O)Nc1ccc(Br)cc1 (stereo not drawn)	none (no result: Abeta yeast res, TDP43 rescue, FUS yeast rescue)
O=C1N(Cc2ccccc2)c2ccccc2C12CCCc1sc(CCc3ccccc3)nc12 (stereo not drawn)	none (no result: Abeta yeast res, TDP43 rescue, aSyn rescue)
CCOC(=O)[C@]12CCCCC/C=C\1N(CCc1ccc(Cl)cc1)C(=O)[C@H]2CC(=O)NCC12CC3CC(CC(C3)C1)C2	none (no result: Abeta yeast res, TDP43 rescue, aSyn rescue)
CC(C)C1OC(CCc2ccccc2)Cc2[nH][nH]c(=O)c21 (stereo not drawn)	none
COc1ccc(CCNc2ncnc3c2c(-c2ccccc2)cn3-c2ccc(F)cc2)cc1OC	TDP43 rescue inconclusive, FUS yeast rescue inconclusive (no result: aSyn rescue)
COc1ccc(-n2c(=S)[nH]c3ccccc32)cc1	TDP43 rescue inconclusive, FUS yeast rescue inconclusive
CS(=O)(=O)c1nc([N+](=O)[O-])nn1CCCc1ccccc1	TDP43 rescue 18µM
CC(C)CN1C(=O)[C@@]2(CC(=O)N(C)C2c2ccccc2)c2cc(-n3cc(CCc4ccccc4)nn3)ccc21 (stereo partly drawn)	none (no result: Abeta yeast res, TDP43 rescue, aSyn rescue)
CC(=O)c1cc(-c2ccc3[nH]ccc3c2)c(=O)n2c1CCC2	none (no result: Abeta yeast res, TDP43 rescue, aSyn rescue)
CCOC(=O)c1csc(NC(=O)C2CCCN(S(=O)(=O)c3cc(OC)ccc3OC)C2)n1 (stereo not drawn)	none (no result: Abeta yeast res, TDP43 rescue, aSyn rescue)
CC(C)(C)C(=O)Nc1ccc2c(c1)C(=O)C(=O)c1ccccc1-2	none (no result: Abeta yeast res, TDP43 rescue, FUS yeast rescue)
COc1ccc(S[C@]2(C(=O)N3CCOCC3)CC(=O)N(C(=O)Nc3ccc(C)c(Cl)c3)[C@@H]2c2ccc(OC)cc2)cc1	none (no result: Abeta yeast res, TDP43 rescue, aSyn rescue)
OC(c1ccccc1)(c1ccccc1)C1CCN(CCCNc2ccc(C(F)(F)F)cc2)CC1	none (no result: Abeta yeast res, TDP43 rescue, aSyn rescue)
Cc1ccc(CN2C(=O)C(Cc3ccccc3)Nc3ncnc(N4CCN(c5ccccc5)CC4)c32)cc1 (stereo not drawn)	FUS yeast rescue 25µM
COc1cccc(NC(=O)C(Cc2ccccc2)n2cccc2)c1 (stereo not drawn)	TDP43 rescue 13µM
Cc1ccc(-n2c(SCC(=O)Nc3ccc(Oc4ccccc4)cc3)nnc2-c2ccco2)cc1	none (no result: Abeta yeast res, TDP43 rescue, aSyn rescue)
O=C(NC1CCSc2ccccc21)c1cccc(Cl)c1 (stereo not drawn)	TDP43 rescue 5.6µM
OC(c1ccccc1)c1nc(/C=C/c2ccccc2)cs1 (stereo not drawn)	TDP43 rescue 14µM
CC1CCN(c2nc3ccc(C(=O)NCc4ccc(Cl)cc4)cc3s2)CC1	none (no result: aSyn rescue)
O=C(COc1c(Br)cc(Br)c2cccnc12)N1CCCCC1	none
COc1cccc(NC(=O)COc2cc(O)c3c(c2)OC(C)(C)CC3=O)c1	TDP43 rescue 18µM
N/C(=N\OC(=O)c1ccc(Cl)c(Cl)c1)c1ccccn1	none
O=C(NCc1ccccc1)c1cc(C2CCCN(C(=O)CCc3ccccc3)C2)on1 (stereo not drawn)	none
COc1cccc(Cc2nc3ccccc3nc2SCC(=O)N2CCCCC2C)c1 (stereo not drawn)	TDP43 rescue 35µM, FUS yeast rescue inconclusive (no result: aSyn rescue)
CCCCC1CCC(C(=O)N2CC(=O)Nc3ccc(C)cc3C2c2ccc(F)cc2)CC1 (stereo not drawn)	FUS yeast rescue inconclusive (no result: aSyn rescue)
Cc1ccnc(NC(=O)CNC(=O)c2cccs2)c1	none
CN(C)c1ccc(/C=C/c2ccnc3ccc(I)cc23)cc1	none (no result: Abeta yeast res, TDP43 rescue, FUS yeast rescue)
COc1ccc(C(C)(NC(C)=O)c2nc(-c3cccnc3)cs2)cc1 (stereo not drawn)	TDP43 rescue inconclusive
Cc1ccc(F)cc1NC(=O)Cn1c(=O)nc(-c2ccccc2F)c2cc(Cl)ccc21	none (no result: aSyn rescue)
CCCOC(=O)c1cccc(Nc2nc(C(=O)OCC)nc3ccccc23)c1	TDP43 rescue 22µM (no result: aSyn rescue)
COc1ccc(OC)c(-c2cc(C(=O)N3CCc4ccccc4C3)no2)c1	none
CC(=O)NC1=C(NC2CCS(=O)(=O)C2)C(=O)c2ccccc2C1=O (stereo not drawn)	TDP43 rescue 25µM (no result: FUS yeast rescue)
CC(C)(C)OC(=O)N1CCC(c2c(C(=O)NCCN3CCOCC3)cnn2-c2ccc(F)cc2)CC1	none (no result: aSyn rescue)
CCCNC(=O)c1noc2c1CCc1cc(OC)ccc1-2	TDP43 rescue 13µM
FC(F)(F)c1cccc(NC(=S)NCc2ccccc2)c1	Abeta yeast res inconclusive, TDP43 rescue 14µM
COc1ccc(CCn2c3c(c(=O)[nH]c2=S)CN(Cc2ccccc2)CN3)cc1OC	none (no result: Abeta yeast res, TDP43 rescue, FUS yeast rescue)
Cc1ccc2[nH]c3c(=O)n(CC(=O)N4CCCC(C)C4)ncc3c2c1 (stereo not drawn)	none (no result: aSyn rescue)
Cc1ccc2cc(C3C(C#N)=C(N)Oc4c3ccc3cccnc43)c(=O)[nH]c2c1 (stereo not drawn)	FUS yeast rescue 28µM
COc1cccc(NC(=O)c2cnn(-c3ccccc3)c2C)c1	TDP43 rescue 20µM
COc1cc2nc(N3CCCCC3)nc(NC(C)C)c2cc1OC	none (no result: Abeta yeast res, TDP43 rescue, FUS yeast rescue)
COc1ccc(-c2coc3c(C(=O)NCC4CCOCC4)cccc23)c(C)c1	TDP43 rescue inconclusive, FUS yeast rescue inconclusive
O=C(c1ccc(Nc2nc3ccccc3n3nnnc23)cc1)N1CCN(c2ccc(F)cc2)CC1	Abeta yeast res inconclusive, TDP43 rescue 10µM (no result: aSyn rescue)
O=c1oc2ccccc2n1CCCOc1ccccc1Cl	TDP43 rescue 16µM (no result: aSyn rescue)
O=S(=O)(c1ccc2[nH]c3c(c2c1)CCCC3)N1CCCCC1	none
CC(C)(C#N)Nc1ccccc1	none
OCCCn1c(C2CCCN2c2nc(-c3ccc(F)cc3)cs2)nc2cc(Cl)c(Cl)cc21 (stereo not drawn)	FUS yeast rescue 35µM
COc1ccccc1CN1CC(C(=O)NCCCc2ccc(F)cc2)CCC1=O (stereo not drawn)	FUS yeast rescue 16µM
COc1cc(NC(=O)c2ccnc(N)c2)cc(C(=O)Nc2cccc(C(F)(F)F)c2)c1	none
O=C1CCC[C@H]2Cc3nc4cccc(Cl)c4cc3C[C@]23CCCN13	none (no result: Abeta yeast res, TDP43 rescue, aSyn rescue)
COc1ccc(/C=N/NC(=O)c2ccc(NC(C)=O)cc2)cc1COc1ccc(F)cc1F	FUS yeast rescue 25µM
Cc1cccc(C(=O)N2CCC(=O)N([C@H](COCc3ccc(Cl)cc3)Cc3ccccc3)CC2)c1	TDP43 rescue 16µM, FUS yeast rescue inconclusive
Nc1ncnc(Oc2cccc(C(F)(F)F)c2)c1[N+](=O)[O-]	TDP43 rescue 13µM
O=C(CSc1nnc(-c2cnccn2)n1-c1ccccc1)Nc1ccc2c(c1)OCCO2	none (no result: Abeta yeast res, TDP43 rescue, aSyn rescue)
CCOC(=O)Cc1csc(NC(=O)c2ccc3ncsc3c2)n1	TDP43 rescue 14µM
CC1(C(=O)NCCc2ccccc2)Cc2c(-c3ccc4c(c3)OCO4)ccnc2O1 (stereo not drawn)	none
CSc1ncccc1C(=O)OCC(=O)NCCCc1ccccc1	TDP43 rescue 18µM
Cc1cc(/C=C/C(=O)O)c(C)n1-c1ccc(Cl)cc1	TDP43 rescue inconclusive, aSyn rescue 10µM
COc1ccc(-c2nc3ccccc3n2Cc2ccc(C)cc2)cc1	Abeta yeast res inconclusive
Nc1cc([N+](=O)[O-])cc(N)c1N	none (no result: Abeta yeast res, TDP43 rescue, FUS yeast rescue)
